# Bioassay records as filed in PubChem.
# G9a inh = qHTS Assay for Inhibitors of Histone Lysine Methyltransferase G9a; 8.8% of 350,000 active; Potency, µM (highest dose often 102 µM), for inactives: top-dose activity, negative = inhibition, usual class: inhibitors; AID 504332, 2011; G9a H3K9 monomethylation, AlphaScreen, 2 h; also: potency is read from the fitted curve at half-maximal effect; % is scaled to controls: 0 for no effect and ±100 for the full control effect; nearly all actives have a fitted effect of over 75% in size
#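 Methyltransferase reactions run at room temperature for 2 h (20 nM enzyme, 500 nM biotin-H3K9 peptide, 20 uM SAM) after a 15 min compound preincubation; product detected by AlphaScreen beads and anti-H3K9me1 antibody.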
# ALDH1A1 inh = qHTS Assay for Inhibitors of Aldehyde Dehydrogenase 1 (ALDH1A1) | Aldehyde dehydrogenase 1A1 (Homo sapiens), P00352 | Purified ALDH1A1, NADH fluorescence, propionaldehyde substrate | Potency, µM (series often up to 75.3 µM), inactives show top-dose activity, negative = inhibition, usual class: inhibitors | 7.3% of 220,000 active; active = well fitted inhibition curve with a large enough effect, not every such curve was filed as active; inconclusive = small, poorly fitted or top-dose-only effect, or another doubt; inactive = no such curve, though single readings can be large or run the other way;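 also: potency is read from the fitted curve at half-maximal effect; plate controls were no enzyme wells and a reference inhibitor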
# Target sequence (P00352 whole entry, looked up): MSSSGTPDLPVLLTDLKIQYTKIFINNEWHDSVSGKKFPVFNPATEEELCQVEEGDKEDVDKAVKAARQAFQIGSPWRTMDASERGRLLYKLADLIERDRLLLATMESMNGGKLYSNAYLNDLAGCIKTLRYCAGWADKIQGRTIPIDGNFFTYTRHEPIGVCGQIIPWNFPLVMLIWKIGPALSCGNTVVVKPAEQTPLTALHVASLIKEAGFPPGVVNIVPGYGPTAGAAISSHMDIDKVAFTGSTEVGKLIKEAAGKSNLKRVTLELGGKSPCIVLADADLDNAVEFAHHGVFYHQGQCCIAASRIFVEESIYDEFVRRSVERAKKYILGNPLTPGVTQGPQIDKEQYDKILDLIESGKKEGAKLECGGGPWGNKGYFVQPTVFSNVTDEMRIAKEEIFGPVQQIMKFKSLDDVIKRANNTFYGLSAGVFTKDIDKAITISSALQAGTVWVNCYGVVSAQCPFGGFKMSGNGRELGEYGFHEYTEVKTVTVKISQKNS
# Sfp inh = qHTS Assay for Inhibitors of Bacillus subtilis Sfp phosphopantetheinyl transferase (PPTase); Biochemical Sfp PPTase activity, qHTS; 4'-phosphopantetheinyl transferase ffp (Bacillus subtilis), Q9F4F7; 3.5% of 310,000 active; AID 1490, 2009; Potency, µM, for inactives: largest response in the series, negative = inhibition, actives largely listed as inhibitors;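 also: the enzyme is Sfp with the accession as filed and its product quenches rhodamine fluorescence; potency is read from the fitted curve at half-maximal effect; 0% = enzyme reaction without inhibitor and -100% = no enzyme wells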
#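 With Hepes-Na pH 7.6 buffer containing 10 mM MgCl2, Sfp (15 nM) modified BHQ-2-YbbR (12.5 uM) using rhodamine-CoA (5 uM). Two reads 30 minutes apart at 525/598 nm yielded each well's rate.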
# Lamin A splicing = qHTS Assay for Modulators of Lamin A Splicing; HeLa LMNA splicing GFP/RFP minigene ratio, 48 h; Potency, µM (series often up to 46.1 µM), for the others: top-dose ratio change, negative = inhibition, usual class: inhibitors; 0.01% of 200,000 active; AID 1487, 2009; active = well fitted inhibition curve with a large enough effect in the signal ratio, with a control signal flat, not every such curve was filed as active; inconclusive = small, poorly fitted or top-dose-only effect, or effect the other way, or a change in a side signal; the % refers to the signal ratio; also: potency is read from the fitted curve at half-maximal effect; % is scaled to controls: 0 for no effect and ±100 for the full control effect
#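 S3 HeLa cells stably expressing lamin A-EGFP splicing minigene plus DsRed2, 600 cells/well, 48 h compound exposure at 37C. Laser-scanning cytometry; analysed as GFP (500-530 nm)/RFP (575-640 nm) total intensity ratio; 0.5% DMSO vehicle.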
# miR-21 act = qHTS Assay for Modulators of miRNAs and/orActivators of miR-21. HeLa miR-21 FLuc reporter, luciferase, 48 h. Potency, µM (top dose mostly 38.3 µM), inactives show at the top dose activity change, positive = activation, hits mostly activators. 340,000 tested, under 10 active;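 also: % of control where 0% means no effect; miR-21 action dims this reporter so a rising signal means less miR-21 action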
#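 Using DMEM plus 10% FBS, HeLa miR-21-FLuc cells are incubated with test compounds (final up to about 40uM) for 48 hours; firefly luciferase signal is then imaged following reagent-mediated lysis.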
# JMJD2E inh = qHTS Assay for Inhibitors of Human Jumonji Domain Containing 2E (JMJD2E). Lysine-specific demethylase 4E (Homo sapiens), B2RXH2. 1.6% of 230,000 active. Potency, µM (titrated, usually from 57.1 µM), for inactives: top-dose activity change, negative = inhibition, actives largely listed as inhibitors. JMJD2E catalytic domain, FDH-coupled NADH fluorescence (FDH is formaldehyde dehydrogenase);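 also: potency is read from the fitted curve at half-maximal effect; 0% = wells with enzyme and -100% = buffer wells without enzyme; nearly all actives have a fitted effect of over 50% in size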
# Target sequence (B2RXH2 1-337 limits assumed): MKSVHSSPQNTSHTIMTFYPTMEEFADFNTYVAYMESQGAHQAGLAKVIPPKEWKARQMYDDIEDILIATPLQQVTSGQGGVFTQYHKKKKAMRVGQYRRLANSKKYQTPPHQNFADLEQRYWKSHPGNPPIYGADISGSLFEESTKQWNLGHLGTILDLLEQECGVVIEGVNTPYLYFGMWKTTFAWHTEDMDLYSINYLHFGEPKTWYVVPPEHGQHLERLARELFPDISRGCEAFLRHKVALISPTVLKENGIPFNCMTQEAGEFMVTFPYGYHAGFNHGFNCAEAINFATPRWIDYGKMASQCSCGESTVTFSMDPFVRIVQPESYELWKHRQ
# Numbers without * were called inactive; ? = inconclusive; . = not tested or not shown; [ ] = another dose, or the depositor's remark. An excerpt weighted towards active compounds, which were near 13% of everything screened. Unless noted, calls follow the shape of the dose curve; as a rule, active = well fitted curve in the direction sought with a large enough effect; inconclusive = small, poorly fitted or top-dose-only effect, or another doubt; inactive = no such curve, though single readings can be large; an effect the other way counts as inactive or inconclusive.
SMILES,G9a inh,ALDH1A1 inh,Sfp inh,Lamin A splicing,miR-21 act,JMJD2E inh
CC(=O)c1ccc(NC(=O)CCn2nc(C)c(S(=O)(=O)N3CCC(C)CC3)c2C)cc1,20.0%[59 µM],.,.,-1.0%[46 µM],7.1%,.
Cc1ccc(/C=N/Nc2ccc(C(=O)O)cc2)s1,14.1µM*,?,-4.1%,.,16.0%,?
COc1ccccc1C(=O)NCC(=O)N/N=C/c1ccc([N+](=O)[O-])cc1,16.1%,9.9%,11.2%,.,-2.1%,-0.3%
CSc1ccc(CCNC(=O)CCc2c(C)nc3c(c(C)nn3-c3ccccc3)c2C)cc1,1.8%[59 µM],.,.,.,-0.1%,.
COc1ccc(-c2[nH]ncc2/C=N\NS(=O)(=O)c2ccccc2)cc1OC,50.1µM*,-12.0%,-4.4%,7.8%,2.6%,3.0%
O=S(=O)(NCc1ccccc1)c1ccc(Cl)cc1,13.9%,4.7%,7.2%,13.3%,-4.4%,5.0%
O=C(CCC1N=C2c3ccccc3N=C(SCC(=O)Nc3ccc(F)cc3)N2C1=O)NCc1cccs1 (stereo not given),3.8%[59 µM],.,.,-3.9%[46 µM],-2.0%,.
O=C(Nc1ccc(Cl)c(C(F)(F)F)c1)C1CCN(S(=O)(=O)c2cccc3nonc23)CC1,-32.2%[59 µM],.,.,.,-1.2%,.
O=C(CSc1nnnn1-c1ccccc1)CSc1nnnn1-c1ccccc1,-32.4%[12.7 µM],3.16µM*,2.7%,-8.3%,1.3%,7.2%
Oc1c(N=NC(=S)Nc2ccccc2F)c2ccccc2n1Cc1ccc(F)cc1,?,15.8µM*,?,.,16.8%,4.4%
COc1cccc(N2CCN(C(=O)c3cnc4c(-c5ccccc5)c(C)nn4c3C)CC2)c1,8.3%[59 µM],.,.,2.2%[46 µM],-3.7%,.
CN(C)c1ccc(/C=C(\Cl)c2nc3ccccc3s2)cc1,14.1µM*,-8.8%,?,?,-32.1%,-2.7%
CCOC(=O)c1cc(C#N)c(SCC(N)=O)[nH]c1=O,12.6µM*,.,20µM*,.,-1.3%,?
COc1ccc(NC(=O)c2ccc(-c3ccc(C)c4ccccc34)o2)cc1,39.8µM*,?,?,?,-22.7%,-3.2%
Cc1[nH]c(-c2ccc(F)cc2)cc1C(=O)N1CCN(c2ccccc2F)CC1,70.8µM*,.,-2.1%,.,9.7%,.
Cc1ccccc1NC(=O)C1CCN(S(=O)(=O)c2c(C)noc2/C=C/c2ccco2)CC1,-3.9%[59 µM],.,.,.,-0.6%,.
COc1ccccc1NC(=O)Cn1ccn(-c2cc(C)cc(C)c2)c(=O)c1=O,4.8%[59 µM],.,.,16.2%[46 µM],-0.1%,.
COc1ccc(S(=O)(=O)NNC(=O)c2cccs2)cc1,44.7µM*,?,-26.0%,-4.3%[46 µM],-5.6%,-19.9%
Cc1nc2oc3c(NCc4ccccc4)ncnc3c2c2c1COC(C)(C)C2,-24.1%[2.33 µM],?,-6.3%,7.2%,-7.2%,?
CC(=O)Nc1cccc(NC(=O)C(F)(F)F)c1,.,3.0%,12.4%,.,-1.4%,0.1%
CC(C)(C)c1ccc(-c2csc(NNC3=NCCCCC3)n2)cc1,12.6µM*,-15.4%,50.1µM*,-10.6%,-11.2%,7.5%
Cc1cc(OC(=O)c2ccc(Cl)cc2Cl)c([N+](=O)[O-])c(=O)[nH]1,79.4µM*,.,14.6%,.,0.2%,.
Cc1ccccc1OCCCN1CCCC1,39.8µM*,5.7%,-5.1%,14.1%,-3.0%,-17.3%
CN(C)c1ccc(NC(=O)CSCc2nc3c(nnn3Cc3ccc(F)cc3)c(=O)[nH]2)cc1,?,10µM*,21.0%,2.0%,-7.7%,-7.1%
Cc1cc(C(=O)C(=O)N(C)C)c(C)n1-c1ccc(Cl)cc1,-31.5%,7.2%,14.9%,7.3%[9.22 µM],4.2%,9.9%
SMILES,G9a inh,ALDH1A1 inh,Sfp inh,Lamin A splicing,miR-21 act,JMJD2E inh
C#CCOCCOCCOCCNc1nc(N2CCN(C(=O)Cn3cc(CC(C)O)nn3)CC2)nc(N2CCN(C(=O)[C@H](CCCCN)n3cc(CCC(=O)O)nn3)CC2)n1 (stereo not given in full),50.1µM*,4.1%,-3.7%,-10.1%,-3.3%,-0.2%
COc1ccc(C[C@H]2CN3C(=NC[C@H]3Cc3ccccc3)N2CCNC(=O)c2ccc(C)c(Br)c2)cc1,-12.4%[59 µM],.,50.1µM*,.,?,-0.4%
COc1cc(NCCC(=O)c2cccs2)c(OC)cc1Cl,7.94µM*,1.41µM*,-8.8%,?,4.3%,-10.8%
C/C(=N\Nc1cccc(C(F)(F)F)c1)c1ccc(O)cc1,8.91µM*,20µM*,-5.4%,-16.6%[46 µM],-24.8%,-7.7%
Oc1cccc(/C=N/n2c(C3CCCCC3)n[nH]c2=S)c1,2µM*,.,-7.1%,.,-3.7%,.
CN1C=CC=C/C1=C1\SC(=S)N(c2ccccc2)C1=O,17.8µM*,11.2µM*,25.1µM*,-6.9%,-6.7%,-12.0%
C=CCn1c(SCc2cc(C(C)=O)ccc2OCC)nc2ccccc2c1=O,-14.5%[59 µM],2.24µM*,-11.7%,?,?,-13.9%
CCOC(=O)c1ccc(NC(=O)CCCc2nc(-c3ccccc3Cl)no2)cc1,11.7%[59 µM],.,.,.,0.8%,.
N=c1n(CCN2CCCCC2)c2ccccc2n1CC(=O)c1cccc([N+](=O)[O-])c1,44.7µM*,.,1.4%,.,-11.3%,.
O=C(COc1ccc([N+](=O)[O-])cc1)Nc1ccc(C(=O)Nc2ccccc2C(=O)O)cc1,.,12.6µM*,-7.8%,.,0.6%,-24.1%
Cc1c(Cc2ccc3c(c2)OCO3)sc(NC(=O)C2CC2)c1C(N)=O,3.55µM*,.,20µM*,.,-0.9%,6.7%
COc1ccc(N(CC(=O)NCCc2ccccc2)S(=O)(=O)c2ccccc2)c(OC)c1,3.8%[59 µM],.,.,.,9.2%,.
Cc1ccc(NC(=O)CCC(=O)c2cccs2)c(O)c1,50.0%[12.7 µM],.,17.1%,.,-51.2%,-5.1%
CN(C)CCNC(=O)c1ccc(Cl)s1,-8.1%[59 µM],8.9%,7.0%,-2.8%,-9.1%,2.9%
O=c1c2c3c(sc2n(Cc2ccc(F)cc2Cl)c(=O)n1-c1ccc(Cl)cc1)CCC3,26.7%[59 µM],.,.,.,-6.6%,.
N#Cc1c(N2C(=O)C3C4C=CC(C4)C3C2=O)sc2c1CCC2 (stereo not given),-16.9%[12.7 µM],17.8µM*,20.1%,3.7%,-10.5%,-4.2%
C[C@H](NC(=O)C1CC(=O)N(c2ccc3c(c2)OCO3)C1)C(=O)NC1CCCCC1 (stereo not given in full),13.4%,.,2.8%,.,-0.7%,.
CN1CCN(c2cc(-c3ccoc3)ncn2)CC1,-37.2%[0.501 µM],?,?,5.2%,.,.
CCCCCC(=O)/C=C/C=C\CCCCCCCC(=O)O,18.9%[59 µM],0.3%,6.9%,.,.,?
